# This is a sample that favours compounds with a hit; in the whole collection about 3.7% have one here.
# TbPYK inhibitor – inhibitors of Trypanosoma brucei pyruvate kinase. Q57TT1. TbPYK enzyme, Kinase-Glo Plus ATP luminescence, 45 min. Potency, µM (top dose mostly 76.8 µM), without a hit: at the top dose activity, negative = inhibition, most hits filed as inhibitors. hit rate 0.12% among 410,000; further: nearly all actives have a fitted effect of over 50% in size
#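 Quantitative HTS: titrated library compounds versus trypanosomal pyruvate kinase in TEA buffer (pH 7.2) containing KCl, MgCl2, BSA and Tween-20. Reactions were initiated with ADP, 130 uM final. Kinase-Glo Plus luminescence was read after 45 min at RT.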
# Sm TGR block – inhibitors of Schistosoma mansoni thioredoxin glutathione reductase; purified TGR, DTNB reduction, TNB absorbance 405 nm; hit rate 3% among 360,000; Q962Y6; AID 485364; Potency, µM (series often up to 114 µM), for inactives: at the highest dose activity change, negative = inhibition, most hits filed as inhibitors; further: nearly all actives have a fitted effect of over 60% in size
#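 First, TGR (20 nM dispensed) and NADPH were mixed with compound. Second, a 15 min room-temperature incubation followed. Third, further NADPH and then DTNB were added to start the reaction. Finally, TNB absorbance was monitored kinetically.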
# RE007 growth inh – less growth of the S. pombe RE007 Vpr strain | S. pombe RE007 Vpr strain, BacTiter-Glo ATP luminescence, 24 h | hit rate 0.21% among 360,000 | Potency, µM (top dose mostly 92.2 µM), for the others: top-dose activity change, negative = less growth, most hits filed as inhibitors; active means well fitted falling curve with a large enough effect; inconclusive means small, poorly fitted or top-dose-only effect; inactive means no such curve, though single readings can be large or run the other way; further: nearly all actives have a fitted effect of over 50% in size
#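 Fission yeast RE007 carrying one integrated HIV-1 vpr copy, seeded at OD 0.01 in PMG+AL medium with 23 nL pinned compound. Grown 24 h at 30 degrees; viability read by BacTiter-Glo luminescence after 5 min.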
# FMDV antiviral – blocks foot and mouth disease virus. FMDV antiviral cell-based qHTS. Potency, µM (highest dose often 57.9 µM), for the others: at the highest dose activity change, negative = inhibition, hits mostly inhibitors. hit rate 1.2% among 410,000; calls by dose curve; tested in HEK293T cells; further: read-out not given here; nearly all actives have a fitted effect of over 45% in size
# * hit, by the source's call; u = inconclusive; x = no result shown; ! = a repeat was not active; [ ] = dose if it differs, or a comment. Unless noted, the call rests on the fitted dose curve; in most records, active means well fitted curve in the direction sought with a large enough effect; inconclusive means small, poorly fitted or top-dose-only effect, or another doubt; inactive means no such curve, though single readings can be large; an effect the other way counts as inactive or inconclusive. On the % scale 0 is the no-effect control and ±100 the full control effect; potency means the concentration at half of the fitted maximal effect.
SMILES,TbPYK inhibitor,Sm TGR block,RE007 growth inh,FMDV antiviral
Cc1ccnc(SC2CC(=O)N(c3ccc(Cl)cc3)C2=O)n1 (configuration not stated),-8.9%,50.1µM*,5.9%,0.0%
Cc1cc(C)nc(SC2CC(=O)N(c3ccc(Cl)cc3)C2=O)n1 (configuration not stated),5.4%,u,8.9%,-25.3%
Cc1[nH][nH]c(=O)c1C(c1c(C)[nH][nH]c1=O)c1cn(C)c2ccccc12,-5.7%,-6.1%,-5.8%,-19.4%
Cc1ccc(-c2csc(/C(C#N)=C/c3ccccc3Cl)n2)cc1,-1.7%,5.4%,x,23.5%
Cc1ccc(S(=O)(=O)NNC2CC(=O)N(c3ccc(Br)cc3)C2=O)cc1 (configuration not stated),-6.5%,x,1.8%,-18.3%
Cc1ccccc1C(=O)Nc1ccc(C(=O)OCc2cc(=O)n3nc(C(C)C)sc3n2)cc1,-6.4%,2.9%,x,7.9%
COc1ccc(OC)c(NC(=O)c2cnc(N3CCCCC3)c3ccccc23)c1,0.8%,9.0%,x,-12.7%
COc1ccccc1CNC(=O)Cc1ccc(Br)cc1,-6.2%,15.7%,17.7%,17.6%
O=C(NCC(c1cccs1)S(=O)(=O)c1cccs1)c1cccc(F)c1 (configuration not stated),0.3%,20µM*,x,-21.8%
COc1ccc(C(=O)COC(=O)CCS(=O)(=O)c2ccc(C)cc2)c(OC)c1,-6.8%,-1.7%,15.2%,-4.7%
COc1ccc(S(=O)(=O)Nc2cc(C)c(O)c(S(=O)(=O)c3ccccc3)c2)cc1,3.4%,56.2µM*,-14.6%,55.0%
COc1ccccc1CNC(=O)/C=C/c1ccc(Br)o1,-14.1%,2.24µM*,-18.0%,1.3%
CCOc1ccc(C(=O)N2CCC(c3nnc(-c4ccccc4OC)o3)CC2)cc1,-4.0%,-7.5%,x,10.4%
CCCCOC(=O)/C=C\C(=O)NC(N)=O,-2.8%,u,-9.8%,28.2µM*
CCN(c1ccccc1)S(=O)(=O)c1ccc(NC(=O)c2nc(SC(C)C)ncc2Cl)cc1,-1.4%,8.1%,x,-16.8%
C/C=C1\NC(=O)[C@H]2CSSCC/C=C\[C@H](CC(=O)N[C@H](C(C)C)C(=O)N2)OC(=O)C(C(C)C)NC1=O (some centres not stated),2.1%,x,x,x
CSc1nc(O)c(C(c2ccc(F)cc2)c2c(O)nc(SC)[nH]c2=O)c(=O)[nH]1,-4.5%,x,10.2%,-6.9%
O=C(c1cccc(F)c1)N1CCC2(CCCN(Cc3nccs3)C2)CC1,-4.7%,x,x,-11.0%
COc1ccc(CNC(=O)c2cnn(-c3ncc4c(n3)-c3ccccc3CC4)c2C)cc1OC,x,x,x,33.9%
CC(=O)O[C@H]1CC[C@@]2(C)C(=CCC3C2CC[C@]2(C)C(c4cccnc4)=CCC32)C1 (some centres not stated),-2.4%,x,x,x
CC(=O)N1CCN(CCN=CC2=C(O)CC(c3cccs3)CC2=O)CC1 (configuration not stated),-6.6%,44.7µM*,1.2%,-22.8%
CC(=O)Oc1c(C)cc(O)c2ccccc12,x,39.8µM*,x,x
CC(=O)CSc1nc2c(c(=O)[nH]c(=O)n2C)n1Cc1cccc(Br)c1,-27.7%,56.2µM*,-1.8%,-19.4%
COc1cc(C2c3c(oc4cc(C)c(C)cc4c3=O)C(=O)N2CCCN2CCOCC2)ccc1O (configuration not stated),-14.9%,35.5µM*,x,-11.0%
Cc1cc(C)c(NC(=O)Cn2c(=O)oc3cc(S(=O)(=O)N4CCCCCC4)ccc32)c(C)c1,1.1%,0.7%,x,-19.1%
SMILES,TbPYK inhibitor,Sm TGR block,RE007 growth inh,FMDV antiviral
Cc1cc(C)nc(-n2nc(C)cc2NC(=O)CN2CCCC(C)C2)n1 (configuration not stated),-16.5%,25.1µM*,-11.2%,x
Cc1cc(C)c(C(=O)/C=C/C=C/c2ccccc2)c(=O)[nH]1,-7.4%,u,-24.1%,38.6%
O=C(/C=C/c1c(F)cccc1Cl)c1ccc(O)cc1,-8.9%,39.8µM*,-24.6%,12.2%
C=CCNC(=S)N1CCN(CCN=CC2=C(O)CC(c3cccs3)CC2=O)CC1 (configuration not stated),-2.0%,-7.2%,9.7%,-6.7%
COC(=O)c1cccc(C#CC(NP(=O)(c2ccccc2)c2ccccc2)c2ccccc2)c1 (configuration not stated),-4.9%,11.2µM*,-13.2%,u
COc1ccc(C(=O)C2CCCN(C(=O)CCc3scnc3C)C2)c(C)c1 (configuration not stated),-4.0%,31.6µM*,15.3%,-19.1%
O=C1c2oc3ccccc3c(=O)c2C(c2cccc(O)c2)N1CCCN1CCOCC1 (configuration not stated),-14.3%,39.8µM*,18.7%,-5.8%
CCOC(=O)c1ccc(-n2c(CCC(=O)O)ccc2-c2cccs2)cc1,u,5.62µM*,u,-2.4%
Cc1ccc(-n2c(CCC(=O)O)ccc2-c2cccs2)cc1C,u,10µM*,-24.0%,45.9%
COc1ccc(-c2ccc(/C=N/N3C(=O)C4C5C=CC(C6CC56)C4C3=O)o2)c([N+](=O)[O-])c1 (configuration not stated),-8.4%,-14.4%,2.9%,u
CC(=O)NC(c1ccco1)c1cc(Cl)c2ccc(N(C)C)nc2c1O (configuration not stated),x,3.98µM*,x,x
CC[N+](CC)(CC)CCCCOc1ccc2c(c1)C(=O)c1cc(OCCCC[N+](CC)(CC)CC)ccc1-2,-10.1%,20µM*,-27.5%,-6.8%
O=CC(Br)P(=O)(N1CCOCC1)N1CCOCC1 (configuration not stated),u,44.7µM*,21.0%,-5.2%
CCCCOC(=O)/C=C\C(=O)OCCCC,1.8%,u,0.1%,-32.0%
Cc1ccc(-c2nn(-c3ccccc3)cc2C2SCC(=O)N2Cc2ccccc2)o1 (configuration not stated),-20.3%,11.2µM*,1.7%,u
CC1(C)CC(=O)C(C=NCCN2CCN(C(=O)Cc3ccc(Cl)cc3)CC2)=C(O)C1,-5.0%,u,12.9%,4.3%
CC[N+](CC)(CC)CCOc1ccc(/C=C\c2ccccc2)cc1,x,x,x,-25.8%
CCCN(CCC)C(=O)C(CCC(=O)OCCCN1CCN(CCOC(=O)Cc2c(C)n(C(=O)c3ccc(Cl)cc3)c3ccc(OC)cc23)CC1)NC(=O)c1ccccc1 (configuration not stated),-5.6%,x,x,x
COc1ccc2nc3oc(C(=O)N4CCN(c5cccc(Cl)c5)CC4)cc3cc2c1,0.0%,3.5%,11.1%,u
CCN(CC)C1CC(=O)N(c2ccc(Br)cc2)C1=O (configuration not stated),7.1%,7.08µM*,2µM*,1.2%
N#Cc1ccsc1NC(=O)CCS(=O)(=O)c1ccccc1,-3.1%,2.82µM*,8.3%,-11.4%
Cc1[nH][nH]c(=O)c1C(c1ccc(-c2ccc(C(=O)O)cc2)o1)c1c(C)[nH][nH]c1=O,u,15.8µM*,-27.5%,8.2%
CCn1nc(C)cc1-c1nnc(Sc2ncc([N+](=O)[O-])s2)n1C,-21.7%,0.282µM*,35.5µM*,28.2µM*
C#CCNC(=O)C1=C[C@@H](c2ccc(Br)cc2)C[C@@H](OCc2ccc(CO)cc2)O1,4.0%,44.7µM*,6.6%,11.4%
CO[C@@H]1[C@H](N(C)C(=O)c2ccccc2)C[C@H]2O[C@]1(C)n1c3ccccc3c3c4c(c5c6ccccc6n2c5c31)C(=O)NC4,0.0%,x,x,x
Cc1cc(C)nc(SC2CC(=O)N(c3ccc(Br)cc3)C2=O)n1 (configuration not stated),0.0%,50.1µM*,5.3%,-6.5%
CCOc1ccccc1CN1CCc2nc(N3CCN(c4ccccc4F)CC3)ncc2C1,1.0%,6.5%,x,28.2µM*
COc1ccc(-c2cc(C(F)(F)F)nc(S(=O)(=O)CCC(=O)N3CCOCC3)n2)cc1,8.8%,28.2µM*,-13.6%,-10.7%

# Bioassay records (PubChem)
